From PubChem
TEAD-YAP inh: TEAD-YAP interaction inhibition, primary screen, TEAD-YAP interaction inhibitor project, luminescence, HEK-TIYL cells; TEAD-Gal4/YAP UAS-luciferase luminescence; AID 1259422, 2018; actives 1.4% (n = 640,000); inhibition, % at 9.12 µM; in the data active = inhibition above about 32%;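 also: 0% = median of test compound wells and 100% = reference inhibitor wells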
GPR151 ag: activators of human GPR151, primary screen, cell-based, PathHunter beta-arrestin, luminescence; G-protein coupled receptor 151 (Homo sapiens), Q8TDV0; PathHunter beta-arrestin GPR151 cells; activation, % at 11.2 µM; actives 1% (n = 650,000); AID 1508602, 2020; in the data active = activation above about 4.9%;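 also: 0% = median of compound wells and 100% = cells with positive control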
MITF primary: MITF inhibitors, primary screen, biochemical, AlphaScreen, human. Microphthalmia-associated transcription factor (Homo sapiens), O75030. AlphaScreen MITF homodimerization, bead proximity signal. inhibition, % at 2.6 µM. actives 0.91% (n = 650,000). AID 1259374, 2018; in the data active = inhibition above about 50%;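 also: 0% = vehicle wells with protein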
Target sequence (O75030 whole entry, looked up): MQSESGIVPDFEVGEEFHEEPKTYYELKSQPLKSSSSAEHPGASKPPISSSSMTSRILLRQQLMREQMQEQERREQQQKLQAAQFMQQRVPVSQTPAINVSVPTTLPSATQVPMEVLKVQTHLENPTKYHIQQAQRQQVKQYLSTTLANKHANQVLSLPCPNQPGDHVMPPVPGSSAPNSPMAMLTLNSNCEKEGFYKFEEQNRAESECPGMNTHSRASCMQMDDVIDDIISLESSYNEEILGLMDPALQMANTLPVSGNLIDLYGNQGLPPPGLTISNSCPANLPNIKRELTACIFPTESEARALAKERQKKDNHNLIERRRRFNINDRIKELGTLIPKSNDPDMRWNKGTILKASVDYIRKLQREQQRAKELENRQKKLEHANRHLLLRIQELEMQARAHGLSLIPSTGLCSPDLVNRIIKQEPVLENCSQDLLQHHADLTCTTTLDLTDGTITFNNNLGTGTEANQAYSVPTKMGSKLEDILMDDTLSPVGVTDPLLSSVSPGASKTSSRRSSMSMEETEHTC
FBW7 act: FBW7 E3 ligase activators, primary screen, biochemical, AlphaScreen, human; F-box/WD repeat-containing protein 7 (Homo sapiens), Q969H0; AlphaScreen FBW7–phospho-cyclin E peptide binding, activator screen; normalized activity (activation), % at 26.1 µM; actives 0.13% (n = 650,000); AID 1259310, 2017; in the data active = normalized activity above about 1.9%;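 also: purified mutant Fbw7 with reduced substrate affinity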
GPR151 conf act: GPR151 activators, triplicate retest, confirmation, cell-based, PathHunter beta-arrestin, luminescence | AID 1508609, 2020 | activation, % at 11.2 µM | shares compounds with GPR151 ag | GPR151 PathHunter beta-arrestin cells, 90 min; % of EA-reagent control over plate median | 6,700 tested, under 10 active;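 active = mean percent activation across replicates above the confirmation screen cutoff of 4.91%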
GPR119 ag: GPR119 activators in beta-arrestin cells, counter-screen for GPR151 activator project, cell-based, PathHunter beta-arrestin, luminescence, triplicate. activation, % at 11.2 µM. AID 1508611, 2020. shares compounds with GPR151 ag. actives 0.3% (n = 6,700). 90 min; 0 = compound-well median, 100 = enzyme-acceptor control;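 active = mean percent activation in the counterscreen above 29.09%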;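 also: counterscreen on off-target GPR119 to flag nonselective hits from the GPR151 activator screen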
An asterisk follows results filed as active; · = not tested or not shown. Rows were chosen to be rich in hits. Some 3.5% of all compounds tested hit in one or more screens of this group.

SMILES	TEAD-YAP inh	GPR151 ag	MITF primary	FBW7 act	GPR151 conf act	GPR119 ag
CCCCNC(=O)c1ccccc1NC(=O)Cc1ccc(C)cc1	-2	0	-7	0	·	·
NC(=O)c1cccc2c1NC(c1cccc([N+](=O)[O-])c1)C1CC=CC21 (configuration not stated)	-5	0	14	0	·	·
COCCCN1C(=O)c2ccccc2CC1(C)C(=O)NC1CCCCCCC1 (configuration not stated)	2	2	2	0	·	·
O=C(c1ccc2c(c1)N(Cc1ccccc1)C(=O)CS2)N1CCOCC1	11	0	0	0	·	·
CC(C)C(=O)Nc1ccc(S(=O)(=O)NCC2(c3ccccc3)CCOCC2)cc1	-7	5.2*	0	0	0	-5
COC(=O)CN1C(=O)S/C(=C\c2cc(Br)c(OC)c(OC)c2)C1=O	-1	14*	9	0	1	3
COc1ccc(NC(=S)NC(=O)c2ccc(Br)o2)cc1[N+](=O)[O-]	-14	-1	15	0	·	·
COc1cc(Nc2nc(Nc3ccc(C(F)(F)F)cc3)nc3c2ncn3Cc2ccc(C(F)(F)F)cc2)cc(OC)c1OC	6	1	-2	0	·	·
CC(=O)N1CCc2cc(Br)cc(S(=O)(=O)Nc3ccc4c(c3)OCCO4)c21	-11	0	14	0	·	·
Cc1ccc(NC(=O)Cn2c(=O)c(C#N)c3n(c2=O)CCC3)cc1	1	-1	-4	0	·	·
Cc1ccc(C(CC(=O)Nc2ccccc2)N2Cc3ccccc3C2=O)cc1 (configuration not stated)	-24	1	8	1	·	·
CCOc1ccc(C(=O)N/N=C/c2ccc(O)cc2)cc1	-10	1	4	0	·	·
CC1CCC(N=CC2=C(O)CC(c3ccccc3)CC2=O)CC1 (configuration not stated)	0	2	-222	0	·	·
CCOC(=O)C1CCN(Cc2ccc(F)cc2)CC1	10	0	19	0	·	·
O=C(COC(=O)c1cccc(S(=O)(=O)NCC(F)(F)F)c1)c1ccccc1	-9	5.6*	16	0	-1	0
Nc1ncc(Cc2cccc([N+](=O)[O-])c2)s1	6	5.4*	-9	0	0	-4
COc1cc(C(=O)Nc2ccc(O)cc2)cc(OC)c1OC	10	3	-5	0	·	·
COc1ccc(C2/C(=C(/O)c3ccc(C)cc3)C(=O)C(=O)N2CCCC(=O)O)c(OC)c1 (configuration not stated)	8	7.8*	-9	0	1	10
COc1cc(-c2cn[nH]c2)cc2c(=O)[nH]c(C3COc4ccc(C)cc4C3)nc12 (configuration not stated)	7	5.6*	10	0	-1	-6
Cc1ccc(NC(=O)CSc2nc3[nH]ncc3c(=O)n2-c2ccc(Br)cc2)cc1Cl	22	7.5*	-7	0	0	9
COC(=O)CCC(C)C1CCC2C3CC[C@@H]4C[C@H](O)CC[C@]4(C)C3C[C@H](O)[C@]12C (some centres not stated)	4	6.4*	16	0	0	8
O=S(=O)(c1ccc(Br)cc1Br)N1CCOCC1	-3	5.1*	-2	0	0	-7
O=C(COc1ccc(S(=O)(=O)NCCc2ccccc2)cc1)NCc1cccnc1	5	-2	11	0	·	·
CCN1C=CC=C/C1=C1\SC(=S)N(C)C1=O	2	7.3*	12	0	-2	-9
Cc1cc(S(=O)(=O)N2CCN(c3ccc(F)cc3)CC2)c(Cl)cc1Cl	-11	5.3*	5	0	1	5
CC1CC(C)(C)NC(=S)N1CC(=O)NC(c1ccccc1)c1ccccc1 (configuration not stated)	9	0	-2	0	·	·
